Source: PubChem BioAssay (several laboratories)
HIF act: HIF pathway transcriptional activation; AID 1910; U2OS HRE-luciferase reporter, luminescence; normalized: DMSO 0%, desferrioxamine 100%; activation, % at 7.5 µM (by protocol); hit rate 0.32% among 300,000;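 active means mean activation of at least 10% of the iron chelator positive control signal, with at least half of replicates also reaching 10%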
KLK7 zymogen act: activates the human kallikrein-7 zymogen; hit rate 0.9% among 370,000; activation, % at 7 µM; purified proKLK7, EDANS-DABCYL substrate fluorescence; 100% is mature enzyme control, 0% vehicle;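 active means activation above the mean of all tested compounds plus 3 SD, computed per campaign excluding outliers beyond control limits, cut at about 13% in these data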
NPR2 activator: GC-B (human) receptor activation | P20594 | HEK293-GC-B cells, CNP EC30, cGMP TR-FRET; 0% at EC30 CNP, 100% saturating CNP | activation, % at 10 µM | hit rate 0.11% among 370,000 | AID 1920062;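 active means activation at 10 µM reaching about 35% in either raw or pattern-adjusted values, limit read from the data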
Target sequence (P20594 whole entry, looked up): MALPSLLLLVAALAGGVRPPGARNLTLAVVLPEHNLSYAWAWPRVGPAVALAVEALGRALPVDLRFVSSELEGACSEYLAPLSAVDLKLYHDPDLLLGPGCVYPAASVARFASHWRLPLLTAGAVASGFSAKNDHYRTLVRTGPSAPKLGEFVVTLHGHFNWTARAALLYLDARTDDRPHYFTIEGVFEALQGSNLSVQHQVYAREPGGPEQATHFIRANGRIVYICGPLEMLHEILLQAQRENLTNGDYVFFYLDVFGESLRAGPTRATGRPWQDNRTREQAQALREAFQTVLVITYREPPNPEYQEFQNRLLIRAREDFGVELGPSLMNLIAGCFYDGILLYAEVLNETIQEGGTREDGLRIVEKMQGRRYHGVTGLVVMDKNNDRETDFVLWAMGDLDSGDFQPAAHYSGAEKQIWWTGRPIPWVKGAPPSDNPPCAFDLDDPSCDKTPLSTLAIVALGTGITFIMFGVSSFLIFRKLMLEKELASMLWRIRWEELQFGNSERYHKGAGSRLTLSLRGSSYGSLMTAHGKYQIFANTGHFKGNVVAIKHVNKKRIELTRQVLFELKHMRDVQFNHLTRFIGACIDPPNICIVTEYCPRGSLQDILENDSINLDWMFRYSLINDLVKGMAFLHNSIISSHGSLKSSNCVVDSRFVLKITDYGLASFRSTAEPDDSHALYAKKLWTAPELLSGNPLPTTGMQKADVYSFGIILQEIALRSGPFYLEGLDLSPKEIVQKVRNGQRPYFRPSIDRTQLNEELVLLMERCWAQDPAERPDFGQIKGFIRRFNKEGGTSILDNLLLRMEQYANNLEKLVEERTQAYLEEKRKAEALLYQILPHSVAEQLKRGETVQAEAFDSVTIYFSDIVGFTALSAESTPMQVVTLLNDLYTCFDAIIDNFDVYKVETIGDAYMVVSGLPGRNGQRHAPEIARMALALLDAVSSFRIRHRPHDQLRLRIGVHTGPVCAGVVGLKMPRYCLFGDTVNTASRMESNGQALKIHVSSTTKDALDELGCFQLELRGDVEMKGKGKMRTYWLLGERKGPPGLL
GC-A act: GC-A (human) enzyme activation. AID 1671463. activation, % at 10 µM. hit rate 0.14% among 370,000. HEK293 GC-A cells, cGMP TR-FRET, EC30 ANP; 0% at EC30 ANP, 100% saturating ANP; in the data active means activation above about 40%
A number is an active result; 0 = inactive; - = not tested or not shown. Sampled rows, rich in hits. Any-hit rate of the full collection: about 1.3%.

SMILES	HIF act	KLK7 zymogen act	NPR2 activator	GC-A act
Cc1ccc(CN2C(C(=O)NC3CCCC3)CSCCS2(=O)=O)cc1 (stereo not given)	-	0	0	0
CCc1nc(N2CCN(C(=O)c3ccco3)CC2)c2c3c(sc2n1)CCCC3	499	0	0	0
CCOc1ccc(S(=O)(=O)N(CCO)CCO)cc1-c1nc2c(C(C)(C)C)nn(C)c2c(=O)[nH]1	0	0	63	58
CCN(CC)CCN1C(=O)c2ccccc2NC1c1ccc(N(C)C)cc1 (stereo not given)	0	0	0	0
Cc1ccc2[nH]c3c(=O)n(CC(=O)NCCCN(C)Cc4ccccc4)ncc3c2c1	66	0	0	0
Cn1c(=S)c2[nH]c(SCCC(C)(C)C)nc2n(C)c1=O	-	0	50	44
COc1ccc(S[C@]2(C(=O)N3CCOCC3)CC(=O)N(S(=O)(=O)c3ccc(F)cc3)[C@@H]2c2ccc(OC)cc2)cc1	-	0	0	0
COC(=O)c1ccc2c(c1)N(C)CCS2	0	0	0	0
NC(=S)Nc1cc2ccccc2c2ccccc12	0	14	0	0
ON=C1c2cc(OCCN3CCCCC3)ccc2-c2ccc(OCCN3CCCCC3)cc21	16.2	-	-	-
COCCCNC(=O)C[C@H]1C[C@@]2(C(=O)OC)C(=C[C@H](C3CCCC3)O[C@@H]2C)N(Cc2cccc3ccccc23)C1=O	-	0	0	0
Cc1cc(NC(=O)c2ccc(S(=O)(=O)N(C)CC3CCCO3)cc2)no1 (stereo not given)	0	0	0	0
O=C(O[C@H]1CC[C@@]23CCCN2C(=O)CCC[C@H]3C1)N1CCN(c2ccccc2)CC1	-	-	0	0
COCCCNC(=O)Cc1c(C)c2c(cc(C)c3c(C(C)(C)C)coc32)oc1=O	0	0	0	0
O=C(CSc1nc2ccccc2n1Cc1ccccc1Cl)N/N=C\c1cccc(Oc2ccccc2)c1	-	0	0	0
CC1CCN(c2nc(Cl)nc(Nc3ccc([N+](=O)[O-])cc3)n2)CC1	0	0	0	67
CCC/C(O)=C1\C(=O)CC(C)(C)CC1=NCc1ccccc1	77	0	0	0
Clc1ccc(OCCN2CCCCC2)cc1Cl	0	0	0	0
O=C(CSc1nnc(COc2ccc(Cl)cc2)n1Cc1ccco1)Nc1cccc2ccccc12	-	0	0	0
c1ccc(-n2ncc3c(NCc4ccco4)ncnc32)cc1	9.5	0	0	0
CCCCSc1nc2c([nH]1)c(=S)n(C)c(=O)n2C	-	0	37	0
O=C(NCc1cccs1)C1CC(=O)N(C2CCCC2)C1 (stereo not given)	214	0	0	0
CCN(CC)c1ccc(/C=N/Nc2nc3ccccc3[nH]2)c(O)c1	83	0	0	0
CCOC(=O)CN(C(=O)COc1nc(C)cc(C)c1C#N)c1cccc(Cl)c1	24.6	0	0	0
CCCCn1nc2cc(C(=O)NC[C@@H]3CCCO3)ccc2c1OCC	0	0	0	0
SMILES	HIF act	KLK7 zymogen act	NPR2 activator	GC-A act
O=C1C=C(c2ccc(F)cc2OCc2ccccc2)C[C@@H](c2ccc3c(c2)OCO3)C1	-	0	39	0
CCOc1ccc(S(=O)(=O)N(CC)CC(=O)N2CCCC2)cc1C	0	0	0	0
Nc1ccc2cc3ccc(N)cc3nc2c1	-	0	0	0
COc1ccc(N2CCN(C(=O)CN(C)S(=O)(=O)c3cc(C)ccc3OC)CC2)cc1	464.5	0	0	0
C(=N\Nc1nc2ccccc2[nH]1)/c1cccc2nccnc12	47	0	0	0
COc1ccc(-n2c(SCC(=O)Nc3cc(C)c(NC(=O)c4ccccc4)cc3OC)nnc2-c2ccco2)cc1	-	0	0	0
O=C(c1cc(F)ccc1F)N(Cc1ccccn1)CC1CCCO1 (stereo not given)	-	0	0	0
Cc1c(N=C2N=C(NC(=O)Nc3ccc(Cl)cc3)c3ccccc32)c(=O)n(-c2ccccc2)n1C	0	0	0	76
Oc1ccccc1C(Nc1nccs1)c1ccc2cccnc2c1O (stereo not given)	21	0	0	0
Cc1ccccc1NC(=O)OCCN1CCCC12CCC(c1ccccc1)CC2 (stereo not given)	-	-	0	0
O=[N+]([O-])c1ccc(OCCCCN2CCCCC2)cc1	189.0	0	0	0
Cc1ccc(C(CC(=O)O)C2CCOC(C)(C)C2)cc1 (stereo not given)	41.7	0	0	0
Cc1ccc(-c2cc(C(=O)N3CCOCC3)c3ccccc3n2)o1	-	112	0	0
COc1ccccc1N1CCN(C(=O)c2cc3c(=O)n4ccccc4nc3s2)CC1	-	0	0	0
COc1ccc(CN2C(=O)[C@@](O)(c3cccn3C)c3cc(F)ccc32)cc1	-	0	0	0
CCOC(=O)N1CCN(C(=O)C2CCN(C(=O)c3ccccc3C)CC2)CC1	-	0	0	41
CCCCNC(=O)c1cc(-c2ccc(F)cc2)on1	41	0	0	0
O=C1C=C(c2ccccc2)C[C@H](c2cccs2)[C@H]1n1nnc([N+](=O)[O-])n1	0	0	0	0
Cc1cccc(Cn2c(NC3CCCC3)nc3c2c(=O)[nH]c(=O)n3C)c1	-	0	0	0
CC(=O)N1CCN(c2cc(-c3ccco3)nc3cc(-c4ccccc4)nn23)CC1	-	-	0	0
CC1=C(C(=O)OCc2ccccc2)C(/C=C/c2ccccc2)NC(=S)N1 (stereo not given)	0	0	0	0
CN(CC1CCCO1)S(=O)(=O)c1ccc(C(=O)Nc2nccs2)cc1 (stereo not given)	279	0	0	0
N#Cc1ccc(-c2cccnc2)nc1SCc1ccc(Cl)cc1Cl	0	0	42	0
CCCc1cc(=O)c2c(O)cccc2o1	0	0	0	0
Cc1cc(C)c2nc(NNC(=O)c3ccc(S(=O)(=O)N4CCCC(C)C4)cc3)sc2c1 (stereo not given)	26	0	0	0
SMILES	HIF act	KLK7 zymogen act	NPR2 activator	GC-A act
COc1ccc(-c2nn(-c3ccccc3)cc2/C=N/NC(=S)NC(C)C)cc1OC	0	0	42	0
CC(C)C(=O)NC(c1ccc(Cl)cc1Cl)c1ccc2cccnc2c1O (stereo not given)	80	0	0	0
CCCCC(=O)N1CCN(c2nc3ccc(F)cc3s2)CC1	9.8	0	0	0
COC(=O)[C@]12C[C@H](CC(=O)NCc3ccccc3)C(=O)N(CCc3ccc(OC)c(OC)c3)C1=C[C@H](C(C)C)O[C@@H]2C1CC1	-	0	0	0
C=CCC1(O)C(=O)N2C(=C1C(=O)OCC)c1ccc3ccccc3c1CC2(C)C (stereo not given)	0	0	0	0
COc1ccc(CC(/C=C/c2ccc(F)cc2)c2ccccc2)cc1 (stereo not given)	-	0	0	0
COc1ccc(CSc2nnc(SCC(=O)Nc3ccc4c(c3)OCO4)s2)cc1	-	0	0	0
C[C@@H]1CN([C@@H](C)CO)C(=O)c2cccc(NC(=O)Nc3cccc4ccccc34)c2O[C@H]1CN(C)S(=O)(=O)c1ccc(Cl)cc1	-	-	0	0
